According to PubChem BioAssay:
Activity calls are given as the source filed them.

Experiments:
[1] = tested on: Plasmodium falciparum Sir2 (PF13_0152, Sir2A); assay: pfSir2 binders on small-molecule microarrays, primary screen, biochemical, small-molecule microarray, 635 nm fluorescence (AID 1098); details: small-molecule microarray binding, fluorescence 635 nm; higher = more signal;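 note: score merges spot fluorescence intensity with its signal-to-noise ratio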
[2] = small-molecule microarray binders of probe aDKK1, primary screen, biochemical, biotinylated probe, 635/667 nm fluorescence (AID 1099); details: higher = more signal;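 note: score merges 667nm spot fluorescence with signal to noise across triplicate slides; reference of the scale not given here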
[3] = small-molecule microarray binders of probe aCHRDL2, primary screen, biochemical, biotinylated probe, 635/667 nm fluorescence (AID 1100); details: higher = more signal
[4] = splicing luciferase reporter signal modulators, primary screen, spliceosome inhibition project, cell-based, HEK293, splice +/- reporter (AID 1101); details: luminescence, 24 h, higher = more signal, called active from +8 up or from −8 down;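 note: HEK293 cells carrying a splicing-competent luciferase reporter gene; test concentration not given here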
[5] = biological target: Fibroblast growth factor 10 (Homo sapiens) (UniProt O15520); assay: FGF10 binders on small-molecule microarrays, primary screen, biochemical, small-molecule microarray, 635 nm fluorescence (AID 1102); details: FGF10 binding, fluorescence 635 nm, higher = more signal
Sequence of Fibroblast growth factor 10 (Homo sapiens) (O15520 whole entry, looked up): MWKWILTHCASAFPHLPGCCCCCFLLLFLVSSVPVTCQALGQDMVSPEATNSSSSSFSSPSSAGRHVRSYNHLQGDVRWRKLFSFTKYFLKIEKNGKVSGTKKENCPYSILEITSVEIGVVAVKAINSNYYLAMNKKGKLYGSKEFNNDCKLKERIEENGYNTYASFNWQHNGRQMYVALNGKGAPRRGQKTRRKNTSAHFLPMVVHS

[6] = tested on: glycogen synthase kinase-3 (GSK3A per assay name; protocol says GSK3B); assay: GSK3 binders on small-molecule microarrays, primary screen, biochemical, small-molecule microarray, 635 nm fluorescence, GSK3A (AID 1103); details: small-molecule microarray binding, fluorescence 635 nm; higher = more signal; note: the record names both GSK3A and GSK3B
[7] = biological target: Epidermal growth factor receptor (Homo sapiens) (UniProt P00533); assay: EGFR binders on small-molecule microarrays, primary screen, biochemical, small-molecule microarray, 635 nm fluorescence (AID 1104); details: EGFR binding, higher = more signal;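 note: score merges 667 nm emission intensity with spot signal to noise over triplicate slides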
Sequence of Epidermal growth factor receptor (Homo sapiens) (P00533 whole entry, looked up): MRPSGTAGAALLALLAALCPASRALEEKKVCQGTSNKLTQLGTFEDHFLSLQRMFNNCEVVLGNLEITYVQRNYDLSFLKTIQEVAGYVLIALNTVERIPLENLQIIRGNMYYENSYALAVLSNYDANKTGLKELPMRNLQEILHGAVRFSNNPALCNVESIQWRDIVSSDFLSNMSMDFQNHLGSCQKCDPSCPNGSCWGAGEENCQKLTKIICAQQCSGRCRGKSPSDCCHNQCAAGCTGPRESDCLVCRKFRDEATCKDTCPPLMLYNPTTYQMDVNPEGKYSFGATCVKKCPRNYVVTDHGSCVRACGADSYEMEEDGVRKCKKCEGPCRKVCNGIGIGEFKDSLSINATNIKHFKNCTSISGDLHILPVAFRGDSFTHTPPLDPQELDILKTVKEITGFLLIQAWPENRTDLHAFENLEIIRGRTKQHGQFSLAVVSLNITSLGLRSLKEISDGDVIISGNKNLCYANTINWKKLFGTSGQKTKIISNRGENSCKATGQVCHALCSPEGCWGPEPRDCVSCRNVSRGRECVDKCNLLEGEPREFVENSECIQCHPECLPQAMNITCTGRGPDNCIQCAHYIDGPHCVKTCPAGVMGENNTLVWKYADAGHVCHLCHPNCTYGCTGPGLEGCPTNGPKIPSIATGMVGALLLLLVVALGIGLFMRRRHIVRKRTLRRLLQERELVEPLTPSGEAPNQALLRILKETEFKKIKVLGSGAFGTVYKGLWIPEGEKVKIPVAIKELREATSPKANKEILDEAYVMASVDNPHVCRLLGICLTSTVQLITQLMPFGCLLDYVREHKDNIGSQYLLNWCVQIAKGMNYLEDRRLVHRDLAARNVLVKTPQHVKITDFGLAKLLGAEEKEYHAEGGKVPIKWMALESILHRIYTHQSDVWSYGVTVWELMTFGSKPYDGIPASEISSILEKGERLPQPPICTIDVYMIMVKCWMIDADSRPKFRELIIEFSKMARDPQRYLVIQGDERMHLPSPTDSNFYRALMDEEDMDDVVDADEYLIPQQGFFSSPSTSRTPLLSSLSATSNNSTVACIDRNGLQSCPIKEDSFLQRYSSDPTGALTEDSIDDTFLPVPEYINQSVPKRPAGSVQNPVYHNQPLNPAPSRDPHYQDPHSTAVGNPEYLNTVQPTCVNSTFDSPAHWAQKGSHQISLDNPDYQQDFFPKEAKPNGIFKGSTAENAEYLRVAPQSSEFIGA

[8] = biological target: Follistatin-related protein 3 (Homo sapiens) (UniProt O95633); assay: FSTL3 binders on small-molecule microarrays, primary screen, biochemical, small-molecule microarray, 635 nm fluorescence (AID 1105); details: FSTL3 binding, higher = more signal;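 note: score merges emission near 667 nm and signal to noise per printed spot across three slides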
Sequence of Follistatin-related protein 3 (Homo sapiens) (O95633 whole entry, looked up): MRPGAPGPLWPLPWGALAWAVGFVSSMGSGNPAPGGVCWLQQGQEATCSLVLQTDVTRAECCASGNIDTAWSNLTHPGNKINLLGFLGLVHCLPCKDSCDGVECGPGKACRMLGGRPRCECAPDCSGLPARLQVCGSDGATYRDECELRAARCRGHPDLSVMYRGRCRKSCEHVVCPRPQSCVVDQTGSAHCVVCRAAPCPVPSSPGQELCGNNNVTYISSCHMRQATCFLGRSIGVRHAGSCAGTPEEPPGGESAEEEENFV

[9] = biological target: Dickkopf-related protein 1 (Homo sapiens) (UniProt O94907); assay: DKK1 binders on small-molecule microarrays, primary screen, biochemical, small-molecule microarray, 635 nm fluorescence scan (AID 1106); details: DKK1 binding, higher = more signal;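 note: score merges emission near 667 nm with signal to noise over three replicate slides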
Sequence of Dickkopf-related protein 1 (Homo sapiens) (O94907 whole entry, looked up): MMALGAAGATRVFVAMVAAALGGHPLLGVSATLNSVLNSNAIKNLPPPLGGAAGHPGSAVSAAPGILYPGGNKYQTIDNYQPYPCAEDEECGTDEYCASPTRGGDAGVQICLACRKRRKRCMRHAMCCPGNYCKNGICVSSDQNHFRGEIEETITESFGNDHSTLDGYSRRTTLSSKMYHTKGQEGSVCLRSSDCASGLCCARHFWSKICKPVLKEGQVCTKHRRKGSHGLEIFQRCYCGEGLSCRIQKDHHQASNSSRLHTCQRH

[10] = tested on: Inhibin beta A chain (activin A); assay: INHBA (activin A) binders on microarrays, primary screen, biochemical, small-molecule microarray, 635 nm fluorescence scan (AID 1107); details: small-molecule microarray binding, higher = more signal;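 note: mouse activin A protein probed at 4.33 µg/mL on printed slides; score merges bound-protein fluorescence near 667 nm with spot signal-to-noise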

| SMILES | composite z-score [1] | composite z-score [2] | composite z-score [3] | z-score [4] | composite z-score [5] | composite z-score [6] | composite z-score [7] | composite z-score [8] | composite z-score [9] | composite z-score [10] |
| --- | --- | --- | --- | --- | --- | --- | --- | --- | --- | --- |
| COc1cc(NN2C(C(O)C3CCCCC3)C=CC3C(=O)N(c4ccccc4)C(=O)C32)cc(OC)c1OC (stereo not given) | 1.11 | 0.946 | 1.43 | -0.983 (inactive) | 0.448 | 0.893 | -0.455 | 0.722 | -1.37 | 0.591 |
| C=C(/C(=C/C[C@H](OC(=O)c1ccncc1)c1ccccc1OCCO)c1cnc2ccccc2c1)C(C)C | 1.06 | -0.117 | 0.37 | 0.82 (inactive) | 1.47 | 1.06 | 1.15 | 1.59 | 1.07 | 1.72 |
| C[C@]1(C(=O)NCC(F)(F)F)c2ccccc2C(=O)N(Cc2ccccc2)[C@H]1c1ccc(CO)cc1 | 0.905 | -0.0306 | 0.543 | 0.0226 (inactive) | -1.63 | -1.8 | -1.3 | -1.47 | -1.71 | -0.264 |
| CN(C)C(=O)[C@@]1(Cc2ccccc2N=[N+]=[N-])N=C(c2ccc(OCCCO)cc2)O[C@H]1c1ccccc1 | 1.36 | 0.605 | 1.35 | 0.22 (inactive) | 0.607 | 1.22 | -0.103 | 0.465 | -0.217 | 0.787 |
| COCCOC(=O)N1C(=O)[C@@]2(c3cc(C#CCC(C(=O)OC)C(=O)OC)ccc31)[C@H](C(=O)NC[C@H](O)c1ccccc1)[C@H]1C(=O)O[C@H](c3ccccc3)[C@H](c3ccccc3)N1[C@@H]2c1ccc(O)cc1 | 1.17 | -0.0319 | 0.521 | 0.556 (inactive) | 0.923 | 1.22 | -0.239 | 0.186 | -0.224 | -0.29 |
| COc1ccc([Si](C)(C)[C@@H]2[C@@H](CCn3cc([C@H](O)c4ccccc4)nn3)O[C@]3(C(=O)N(Cc4cccc(N5C(=O)c6cccc7cccc5c67)c4)c4ccccc43)[C@H]2C)cc1 | -0.225 | -0.0463 | 0.575 | 1.41 (inactive) | -0.365 | -0.83 | -1.32 | -0.607 | -1.02 | -0.317 |
| Cc1ccc(S[C@]2(C(=O)NCC(C)C)CC(=O)N(C3Cc4ccccc4C3)[C@@H]2c2ccc(CO)cc2I)cc1 | 1.35 | -0.126 | -0.0156 | -0.968 (inactive) | -0.767 | -0.61 | -0.821 | 0.594 | -1.02 | 0.847 |
| CC(C)N1CC=CC23O[C@@H]4/C=C\CCCOC(=O)C4[C@H]2C(=O)N(CCCCCCO)[C@@H]3C1=O (stereo not given in full) | 1.44 | 0.0846 | 0.777 | 0.569 (inactive) | -0.614 | -0.24 | -1.12 | -1.04 | -1.08 | 1.03 |
| COCCOC(=O)N1C(=O)[C@@]2(c3cc(C#CCCO)ccc31)[C@H](c1ccccc1OCCO)N1[C@H](c3ccccc3)[C@H](c3ccccc3)OC(=O)[C@H]1[C@@H]2C(=O)N1CCCCCCC1 | 1.69 | 2.28 | 1.36 | -0.532 (inactive) | 0.743 | 1.08 | 0.965 | 1.53 | 1.31 | 1.6 |
| CC1CC/C=C\[C@H]2OC34C=CCN(CCN5CCOCC5)C(=O)[C@H]3N(C(C)CO)C(=O)[C@@H]4C2C(=O)O1 (stereo not given in full) | 0.489 | -0.356 | -0.415 | 1.02 (inactive) | -0.42 | -0.42 | -0.599 | -0.214 | -0.0076 | 1.14 |
| CO[C@H]1O[C@H](CO)[C@@H](OC(=O)CCc2ccccc2)[C@H](OC(=O)c2cc3ccccc3[nH]2)[C@H]1OC(=O)c1cc2ccccc2[nH]1 | 0.757 | -0.118 | -0.0052 | -0.766 (inactive) | 1.27 | 0.828 | 0.543 | 0.847 | 0.777 | -0.108 |
| COc1ccc(C(O)C2C=CC3C(=O)N(c4ccccc4)C(=O)C3N2Nc2ccccc2F)cc1 (stereo not given) | 1.47 | 0.447 | 1 | 0.747 (inactive) | 0.111 | 0.102 | -0.296 | 0.0817 | -0.81 | 0.685 |
| C=C[C@@H](OC)[C@H](OC(=O)Nc1ccc(SC)cc1)c1ccc(OCCO)cc1 | 1.4 | 0.0622 | 0.527 | 1.46 (inactive) | 0.887 | 0.64 | 0.419 | 0.839 | 0.444 | 0.0469 |
| COC(=O)[C@@]1(Cc2ccc(OC)cc2)[C@H]2c3cc(C(=O)N4CCCC4)n(Cc4cc(C)n(C)n4)c3C[C@H]2CN1C(=O)c1ccccc1 | 1.74 | 1.26 | 1.17 | 0.317 (inactive) | 1.32 | 0.666 | -0.158 | 0.0098 | -0.712 | 0.104 |
| NC(=O)[C@@H]1[C@H]2C(=O)O[C@H](c3ccccc3)[C@H](c3ccccc3)N2[C@H](c2ccc(OCCO)cc2)[C@@]12C(=O)Nc1ccc(C#CCCO)cc12 | 0.344 | 0.585 | 0.823 | 1.02 (inactive) | 0.372 | -0.168 | -0.385 | -0.12 | 0.0322 | 0.297 |
| COCC(=C=CC[C@@H](O)c1cccc(OCCO)c1)CCO | 1.03 | 0.0771 | 0.268 | 0.317 (inactive) | 0.984 | 0.162 | -0.846 | 0.167 | -0.111 | 0.598 |
| CCOC(=O)C=Cc1ccccc1O | 0.109 | -0.0604 | 0.329 | -1.74 (inactive) | 0.278 | 0.513 | 0.363 | 0.435 | -0.0242 | 0.75 |
| CC1CC/C=C\[C@H]2OC34C=CCN(C(C)(C)C)C(=O)[C@H]3N(C(CO)C(C)C)C(=O)[C@@H]4C2C(=O)O1 (stereo not given in full) | 0.337 | -0.193 | -0.347 | 0.792 (inactive) | 0.352 | 0.156 | -0.33 | 0.27 | 0.391 | 0.524 |
| O=C1C[C@@](C(=O)NCC(F)(F)F)(c2ccc([N+](=O)[O-])cc2)[C@@H](c2ccc(CO)cc2)N1CC12CC3CC(CC(C3)C1)C2 | 1.4 | 1.09 | 0.957 | -2.11 (inactive) | 1.44 | 1.07 | 1.13 | 1.03 | 0.927 | 0.469 |
| CCCCC(=C=CC[C@H](O)c1ccc(OCCO)cc1)C[C@H](O)c1cc(Cl)cc(Cl)c1O | 1.06 | -0.0865 | 0.218 | -0.321 (inactive) | 1.35 | 0.11 | -0.0609 | 0.17 | 0.193 | 0.813 |
| O=C1N[C@@H](Cc2ccccc2)C(=O)N2[C@@H]1C[C@@H](C(=O)O)[C@H]2c1ccc(O)cc1 | 1.31 | 0.731 | 0.707 | -0.485 (inactive) | 0.727 | 0.86 | 0.315 | 1.45 | 1.63 | 0.853 |
| C=C[C@@H](C)[C@@H](OC(=O)Nc1ccc(SC)cc1)c1ccc(OCCO)cc1 | 1.4 | -0.289 | 0.753 | -1.01 (inactive) | 0.472 | 0.335 | 0.0159 | 0.426 | -0.185 | 0.0303 |
| CC(C)C(=C=CC[C@@H](O)c1cccc(OCCO)c1)C[C@@H](O)COCc1ccccc1 | 1.04 | -0.119 | -0.118 | -0.952 (inactive) | 0.543 | -0.174 | -0.208 | 0.178 | -0.445 | 0.198 |
| COc1cccc(/C=C(\C#N)C(=O)Nc2c(C)n(C)n(-c3ccccc3)c2=O)c1 | 0.129 | -0.0045 | 0.0654 | -0.238 (inactive) | 0.179 | 0.497 | 0.413 | 0.447 | 0.0952 | 0.141 |
| Cc1ccc(F)cc1S(=O)(=O)N[C@@H]1CCN(Cc2cccc3[nH]ccc23)C1 | 0.245 | -0.374 | -0.518 | -0.44 (inactive) | 0.67 | 0.67 | 0.719 | 1.36 | 0.236 | 0.741 |
| O=C(NCCN1CCOCC1)[C@@H]1c2ccccc2C(=O)N(Cc2ccccc2)[C@H]1c1ccc(CO)cc1 | 0.84 | -0.117 | 0.82 | -0.316 (inactive) | -0.765 | -1.13 | -1.81 | -0.481 | -0.667 | 0.269 |
| C=CCN1C(=O)[C@]2(O[C@H](CCO)[C@@H]([Si](C)(C)c3ccc(OC)cc3)[C@@H]2C)c2cc(NC(=O)c3ccc(OC)cc3)ccc21 | 0.527 | -0.19 | -0.525 | -2.1 (inactive) | 0.468 | 0.448 | 0.484 | 1.23 | 0.682 | 0.982 |
| COCCCNC(=O)[C@@]1(Sc2ccc(C)cc2)CC(=O)N(Cc2ccccc2Cl)[C@@H]1c1ccc(CO)cc1I | 0.515 | 0.0057 | 0.791 | -0.529 (inactive) | -0.668 | -1.05 | -1.29 | -0.491 | -1.12 | 0.45 |
